9 compounds from PubChem BioAssay (NCI) can be followed below.

This is part of a sample that, as a whole, favours compounds with a hit. Of some 83,000 tested, about 20% had one in any assay.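 Step 1: grow cells in 96-well plates. Step 2: add test compound at a single concentration. Step 3: incubate 48 h. Step 4: record percent growth.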 A number with no mark means an inactive call. Active and inactive are the calls of the source. How the source made its calls: active means growth percent below 10; inactive means the rest.

Test systems include SR leukemia; RPMI-8226 leukemia; OVCAR-8 ovarian; OVCAR-5 ovarian; OVCAR-4 ovarian; SK-OV-3 ovarian; IGROV1 ovarian; OVCAR-3 ovarian; T-47D breast; BT-549 breast; MDA-MB-435 melanoma; SW-620 colon; MCF7 breast; HCT-116 colon; HCC-2998 colon; KM12 colon; HS 578T breast; NCI/ADR-RES ovarian.
Common to all, as to assay: NCI-60 one-dose screen, 48 h (100 = growth as untreated, 0 = no growth, -100 = all killed)
Common to all, as to settings: 10 µM unless noted

In the case of `Cc1ccc(-c2ccc(Nc3ccccc3)nn2)cc1S(N)(=O)=O`, the growth in the assay on SR leukemia is 23.6%; in the assay with RPMI-8226 leukemia, 86.1%; in the assay with OVCAR-8 ovarian, 94.1%; with OVCAR-5 ovarian, 101%; in the assay on OVCAR-4 ovarian, 94.7%; with SK-OV-3 ovarian it was 100%. Further, the growth was 97.3% with IGROV1 ovarian; 94.6% with OVCAR-3 ovarian; 84.2% with T-47D breast; 80.6% in the assay on BT-549 breast; 8.3% (active) in the assay on MDA-MB-435 melanoma; 51.7% in the assay with SW-620 colon. The growth in the assay on MCF7 breast is 78.1%; with HCT-116 colon it was 79%; in the assay with HCC-2998 colon it was 59.8%; with KM12 colon, 39.3%.
On to `C#CCn1c2c(c3ccccc31)C[C@]1(C)[C@H]3CC[C@@H]4[C@@H]5C(=CCC[C@H]5C(=C)C)CC[C@@]4(C)[C@]3(C)CC[C@H]1C2(C)C`, for which the growth is 82.7% in the assay on SR leukemia; 106% in the assay with RPMI-8226 leukemia; 105% with OVCAR-8 ovarian; 101% with OVCAR-5 ovarian; 100% with OVCAR-4 ovarian; 108% in the assay on SK-OV-3 ovarian. Besides, the growth with IGROV1 ovarian is 98.4%; in the assay with OVCAR-3 ovarian, 108%; with HS 578T breast, 93.8%; in the assay with T-47D breast it was 106%; in the assay with BT-549 breast, 100%; in the assay on MDA-MB-435 melanoma it was 102%. Moreover, the growth in the assay with SW-620 colon was 98.2%; in the assay on MCF7 breast, 95.7%; with HCT-116 colon, 101%; in the assay with HCC-2998 colon, 102%; with KM12 colon, 102%.
As for `COc1ccc2c(c1)c(-c1nc(-c3c[nH]c4ncccc34)cs1)cn2CCNC(=O)OC(C)(C)C`, the growth was 62.7% in the assay with SR leukemia; 41.2% with RPMI-8226 leukemia; 45.7% in the assay on OVCAR-8 ovarian; 104% in the assay with OVCAR-5 ovarian; 55.7% with OVCAR-4 ovarian; 110% in the assay with SK-OV-3 ovarian. For the same compound, the growth with OVCAR-3 ovarian was 84.4%; in the assay on HS 578T breast it was 76.3%; with NCI/ADR-RES ovarian, 56.6%; in the assay on T-47D breast, 9.63% (active); with BT-549 breast it was 84.5%; with MDA-MB-435 melanoma it was 94.7%. Also, the growth with SW-620 colon is 96%; with MCF7 breast, 37.3%; with HCT-116 colon, 87.6%; in the assay on HCC-2998 colon it was 96.6%; in the assay with KM12 colon, 46.1%.
Take `Cc1cc2nc3c4cc(N)ccc4n(CCN(C)C)c3nc2cc1C`: the growth with SR leukemia was -0.184% (active); in the assay with RPMI-8226 leukemia, -7.46% (active); with OVCAR-8 ovarian, 13.7%; in the assay on OVCAR-5 ovarian it was 18.5%; with OVCAR-4 ovarian, 14.6%; with SK-OV-3 ovarian, 18.4%. Also, the growth is 22.3% with OVCAR-3 ovarian; 41.8% with HS 578T breast; 2.88% (active) with NCI/ADR-RES ovarian; 16.1% in the assay with T-47D breast; 45% with BT-549 breast; 14.6% in the assay on MDA-MB-435 melanoma. Further, the growth in the assay on SW-620 colon is 7.31% (active); with MCF7 breast it was -19.6% (active); in the assay with HCT-116 colon, 5.51% (active); in the assay with HCC-2998 colon it was 17%; in the assay with KM12 colon it was 17.4%.
As for `CC(=O)OC[C@]12CC[C@@H](/C(C)=N/O)[C@@H]1[C@H]1CC[C@@H]3[C@@]4(C)CCCNC(C)(C)[C@@H]4CC[C@@]3(C)[C@]1(C)CC2`, the growth in the assay on SR leukemia is 51.8%; with RPMI-8226 leukemia, 49.2%; with OVCAR-8 ovarian, 73.3%; in the assay with OVCAR-5 ovarian, 103%; in the assay on OVCAR-4 ovarian, 53.9%; in the assay with SK-OV-3 ovarian, 62.9%. The growth in the assay with OVCAR-3 ovarian was 65.7%; in the assay with HS 578T breast it was 76%; in the assay on NCI/ADR-RES ovarian, 77.4%; in the assay with T-47D breast it was 47.7%; with BT-549 breast, 66.2%; in the assay on MDA-MB-435 melanoma, 81.8%. Also, the growth in the assay with SW-620 colon was 80.3%; in the assay on MCF7 breast it was 57.4%; in the assay with HCT-116 colon, 46.5%; with HCC-2998 colon it was 95.2%; in the assay with KM12 colon it was 76.4%.
On to `Oc1cc(/C=C/c2nc(N3CCOCC3)c3cc(Cl)c(Cl)cc3n2)cc(O)c1O`, for which the growth in the assay on SR leukemia was 87.8%; in the assay on RPMI-8226 leukemia, 103%; with OVCAR-8 ovarian it was 107%; with OVCAR-5 ovarian, 102%; with OVCAR-4 ovarian, 110%; with SK-OV-3 ovarian, 105%. Besides, the growth in the assay on IGROV1 ovarian was 108%; in the assay with HS 578T breast, 118%; in the assay with NCI/ADR-RES ovarian, 100%; with T-47D breast, 94.9%; with BT-549 breast it was 95.5%; with MDA-MB-435 melanoma, 106%. Further, the growth in the assay on SW-620 colon is 107%; with MCF7 breast, 106%; in the assay on HCT-116 colon, 104%; with HCC-2998 colon it was 104%; with KM12 colon, 111%.
Regarding `COc1ccc(C2C(C#N)=C(N)Oc3c2sc2c(F)cccc32)cc1` (stereo not given), the growth is 11.6% with SR leukemia; 11.8% with RPMI-8226 leukemia; 25.9% in the assay with OVCAR-8 ovarian; 69.3% in the assay with OVCAR-5 ovarian; 65.7% with OVCAR-4 ovarian; 20.7% in the assay on SK-OV-3 ovarian. Further, the growth in the assay on IGROV1 ovarian was 30.6%; with OVCAR-3 ovarian, -4.86% (active); with HS 578T breast it was 42.4%; in the assay with T-47D breast it was 23.8%; with BT-549 breast it was 37%; in the assay with MDA-MB-435 melanoma, -23.9% (active). Also, the growth in the assay with SW-620 colon is 25.1%; in the assay on MCF7 breast, 15.4%; in the assay with HCT-116 colon, 8.94% (active); in the assay on KM12 colon, 35.5%.
As for `COc1ccc(C2c3ccccc3NC(=O)N2C2CCN(C)CC2)c(OC)c1` (stereo not given), the growth in the assay with SR leukemia was 41.4%; with RPMI-8226 leukemia, 113%; in the assay on OVCAR-8 ovarian it was 104%; with OVCAR-5 ovarian it was 88.4%; with OVCAR-4 ovarian, 105%; in the assay on SK-OV-3 ovarian, 101%. In addition, the growth in the assay with OVCAR-3 ovarian is 110%; with HS 578T breast it was 92%; in the assay on NCI/ADR-RES ovarian, 103%; with T-47D breast, 100%; in the assay with BT-549 breast it was 107%; in the assay with MDA-MB-435 melanoma, 72%. Further, the growth in the assay on SW-620 colon is 101%; in the assay with MCF7 breast, 78.1%; in the assay with HCT-116 colon it was 107%; in the assay with HCC-2998 colon, 105%; in the assay on KM12 colon, 99.6%.
Consider `CCCC(=O)N1CCCCC1CC` (stereo not given), for which the growth in the assay on SR leukemia is 102%; in the assay on RPMI-8226 leukemia, 95.7%; in the assay on OVCAR-8 ovarian, 95.3%; in the assay on OVCAR-5 ovarian, 87.5%; with OVCAR-4 ovarian, 102%; in the assay on SK-OV-3 ovarian, 111%. Further, the growth with IGROV1 ovarian is 120%; in the assay on OVCAR-3 ovarian it was 105%; in the assay with NCI/ADR-RES ovarian, 115%; with T-47D breast it was 110%; in the assay on BT-549 breast, 100%; with SW-620 colon, 93.8%. For the same compound, the growth in the assay on MCF7 breast was 103%; in the assay on HCT-116 colon, 116%; with HCC-2998 colon, 115%; in the assay with KM12 colon, 108%.
